The text below walks through data of PubChem BioAssay AID2314 (National Center for Advancing Translational Sciences (NCATS), 2010).

The campaign covered roughly 300,000 compounds. About 37,000 (12%) were called active. Many of the other results were omitted from the sample, so actives are more common in it than they were. A number with no mark means an inactive call. No stated cut-off is given here; in the data, active means max response mostly above about 13% (no sharp cut-off); inactive means mostly below about 14%.

The experiment can be described thus: Cycloheximide Counterscreen for Small Molecule Inhibitors of Shiga Toxin. Further: read at 38.3 µM for the half of the compounds with a filed dose; 0% is about no effect. The conditions noted are these: cell reporter, cycloheximide protein synthesis inhibition counterscreen; active compounds read high. A general note: A counterscreen serves to expose hits that act by an unwanted route or on another target.
With `CC(=O)Nc1cccc(C(=O)OCN2C(=O)c3ccccc3C2=O)c1`, the max response is -2.39%.

For the compound `CCOC(=O)N/N=C/c1cccnc1`, the max response is 11.3%.

For `CC(=O)Nc1ccc(C(=O)Nc2nc(-c3cc(C)n(Cc4ccccc4)c3C)cs2)cc1`, the max response was -2.65%.

For `COc1ccc(Cl)cc1NC(=O)CCS(=O)(=O)c1ccc(Br)cc1`, the max response was -3.81%.

As to `COc1ccccc1C(=O)Nc1ccc(NC(=O)c2ccco2)c(C)c1`, the max response is 10.8%.

For the compound `Cc1ccc(-c2noc(CCC(N)=O)n2)cc1`, the max response was 15.6% (active).

`CC(=O)Oc1cccc(N2C(=O)C3CC=C(Cl)CC3C2=O)c1` (stereo unspecified): the max response was -3.93%.

Take `O=C(Nc1ccc(S(=O)(=O)N2CCCCC2)cc1)C1CC(=O)N(c2ccc(F)cc2)C1` (stereo unspecified): the max response was -1.91%.

Turning to `CCCCc1nc2cc(C(=O)N3CCCCC3CCO)ccc2o1` (stereo unspecified), the max response is 45.9% (active).

As to `COc1ccc(C(C(=O)NC2CCCCC2)N(C(=O)Cc2c[nH]c3ccccc23)c2ccccc2)cc1OC` (stereo unspecified), the max response is -2.16%.

Take `Cc1cc(SCC(=O)c2ccccc2)nc(SCC(=O)c2ccccc2)n1`: the max response was 6.74%.

With `O=C(N/N=C\c1cc(Br)c(Br)o1)C1COc2ccccc2O1` (stereo unspecified), the max response is 9.2%.

As for `CCN1C(=S)N[C@@H](c2cccc(C(F)(F)F)c2)C(C(=O)OC)=C1C`, the max response is -8.93%.

`O=C(CN1CCN(S(=O)(=O)c2ccc(Br)cc2)CC1)Nc1ccccc1C(=O)c1ccccc1`: the max response was -0.92%.

Take `Cc1ccc(Oc2cnn(-c3ccccc3)c(=O)c2Br)cc1`: the max response is 12.3%.

Consider `Cc1cccc(NC(=S)N2CCC(c3nc4ccccc4s3)CC2)c1`, for which the max response is -8.19%.

`CCSc1ccccc1C(=O)Nc1ccc2c(c1)OCO2`: the max response is 21.7% (active).

Regarding `O=C(N/N=C/c1ccoc1)c1ccc(Cl)cc1Cl`, the max response was 28.2% (active).

As to `COc1ccc(/C=C(/NC(=O)c2ccco2)C(=O)Nc2ccc(C(C)=O)cc2)cc1`, the max response was 2.87%.

Regarding `CC(=O)Nc1sc2c(c1C(c1cccc(F)c1)N1CCN(CCO)CC1)CCCC2` (stereo unspecified), the max response is -2.8%.

Regarding `Brc1ccc(C2=NCCC(c3ccccc3)O2)cc1` (stereo unspecified), the max response is 6.52%.

`Cc1cccc(COc2ccccc2/C=N/Nc2ccc([N+](=O)[O-])cc2)c1`: the max response was -0.989%.

For `O=C(CCc1ccccc1)Nc1ncc([N+](=O)[O-])s1`, the max response was 60.9% (active).

`OC(c1nc2ccc(F)cc2[nH]1)C(O)c1nc2ccc(F)cc2[nH]1` (stereo unspecified): the max response was -0.936%.

On to `CCC/C=C(\CCC)C(NC(=O)Cc1ccccc1)c1ccc(C(=O)OC)cc1` (stereo unspecified), for which the max response is -2.68%.

For `N#C/C(=C(/O)Cc1cccc2ccccc12)c1nc2ccccc2s1`, the max response is -8.33%.
